From PubChem BioAssay (Tox21)
Records with an inconclusive call do not appear. The source made the active and inactive calls. Unless noted, the call rests on the fitted dose curve; in most records, active means well fitted curve in the direction sought with a large enough effect in the repeat runs; inconclusive means weak or mixed curves; inactive means no such curve, though single readings can be large; an effect the other way counts as inactive or inconclusive.

Tests used:
[1] = target: Thyrotropin receptor (Homo sapiens) (UniProt P16473); assay: qHTS assay to identify small molecule agonists of the thyroid stimulating hormone receptor (TSHR) signaling pathway (AID 1224843; calls by dose curve; further: nearly all actives have a fitted effect of over 45% in size)
Thyrotropin receptor (Homo sapiens), sequence (P16473 whole entry, looked up): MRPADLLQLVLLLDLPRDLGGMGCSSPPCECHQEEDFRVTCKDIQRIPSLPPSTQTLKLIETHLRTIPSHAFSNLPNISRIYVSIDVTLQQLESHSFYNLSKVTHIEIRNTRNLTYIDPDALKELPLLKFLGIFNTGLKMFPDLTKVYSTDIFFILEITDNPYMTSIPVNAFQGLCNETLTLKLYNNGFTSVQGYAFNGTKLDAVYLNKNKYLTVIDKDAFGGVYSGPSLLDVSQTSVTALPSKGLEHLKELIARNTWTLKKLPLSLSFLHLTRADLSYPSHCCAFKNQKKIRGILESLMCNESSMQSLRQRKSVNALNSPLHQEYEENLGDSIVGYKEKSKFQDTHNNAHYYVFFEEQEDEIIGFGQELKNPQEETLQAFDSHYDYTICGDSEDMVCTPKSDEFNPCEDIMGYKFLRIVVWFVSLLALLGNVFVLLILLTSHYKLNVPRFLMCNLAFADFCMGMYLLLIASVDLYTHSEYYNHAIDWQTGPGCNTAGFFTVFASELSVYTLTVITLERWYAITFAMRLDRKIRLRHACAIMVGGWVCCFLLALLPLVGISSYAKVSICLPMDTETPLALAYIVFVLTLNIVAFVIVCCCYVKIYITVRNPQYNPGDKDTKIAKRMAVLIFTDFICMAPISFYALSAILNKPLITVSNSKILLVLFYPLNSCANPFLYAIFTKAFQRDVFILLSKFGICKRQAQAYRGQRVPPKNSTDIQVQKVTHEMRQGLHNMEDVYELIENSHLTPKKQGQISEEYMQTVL
Procedure, shortened: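 TSHR-expressing HEK293 cells (800 per well) were exposed to compounds for 30 min at room temperature. cAMP was then detected by HTRF competition with cAMP-d2 and anti-cAMP cryptate, read after 1 h at room temperature. Fifteen concentrations, triplicate.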

[2] = qHTS assay to identify small molecule agonists of the hypoxia (HIF-1) signaling pathway - cell viability counter screen (AID 1224844; calls by dose curve; further: nearly all actives have a fitted effect of over 50% in size)
Procedure, shortened: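 HRE-bla ME-180 cells in medium with 0.5% dialyzed FBS were preincubated 5 hrs at 37C, exposed to compounds for 17 hrs, then viability was read as CellTiter-Glo luminescence after 30 min at room temperature, in the reporter wells.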

[3] = qHTS assay to identify small molecule agonists of H2AX (AID 1224845; active means well fitted activation curve with a large enough effect in the signal ratio in the repeat runs, not every such curve was filed as active; the % refers to the signal ratio)
Procedure, shortened: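 Wild-type CHO-K1 cells plated overnight, then exposed 3 hr at 37C to compounds at 15 concentrations (0.76% DMSO). Lysed, then HTRF anti-pH2AX(S139)-cryptate/anti-H2AX-d2 detection after 24 hr at room temperature; emissions 665 and 620 nm.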

[4] = qHTS assay to identify small molecule agonists of H2AX - cell viability counter screen (AID 1224847; calls by dose curve; further: top concentration of the series differs between compounds; nearly all actives have a fitted effect of over 30% in size)
Procedure, shortened: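 After overnight plating of 1000 CHO-K1 cells per well, a 15-concentration compound series was applied for 3 hr at 37C. Luminescence from CellTiter-Glo, read following 30 min at room temperature, reflected cell viability.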

[5] = qHTS RealTime-Glo MT Cell Viability Assay in HepG2 cells - 24 hour (AID 1224867); further: nearly all actives have a fitted effect of over 50% in size
Procedure, shortened: (§1)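 Tox21 10K library screened in qHTS format on HepG2 cells carrying RealTime-Glo reagents. Compounds were added after a 5 h preincubation, and the luminescent signal from continuous culture was measured repeatedly during 40 h treatment.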

[6] = qHTS RealTime-Glo MT Cell Viability Assay in HEK293 cells - 32 hour (AID 1224868); further: top concentration of the series differs between compounds; nearly all actives have a fitted effect of over 50% in size
Procedure, shortened: (§2)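 Luminescence generated by NanoLuc from substrate produced by living HEK293 cells served as the viability signal. Each value reflects the reading at its stated time point during continuous 40 h compound exposure at 37 C.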

[7] = A CellTox Green Cytotoxicity Assay to monitor cytotoxicity in HEK293 cells - 0 hour (AID 1224869); further: nearly all actives have a fitted effect of over 50% in size
Procedure, shortened: (§3)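 HEK293 cells premixed with CellTox Green dye were seeded at 600 cells/well and left 5 h at 37 C/5% CO2 before pin transfer of 23 nL compound in DMSO. Fluorescence from dye bound to dead-cell DNA was read during 40 h treatment.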

[8] = qHTS RealTime-Glo MT Cell Viability Assay in HepG2 cells - 40 hour (AID 1224870); further: nearly all actives have a fitted effect of over 50% in size
Procedure, shortened: (§4)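 HepG2 cells mixed with RealTime-Glo MT reagents (NanoLuc plus cell-permeant prosubstrate) were seeded at 600 cells/well, incubated 5 h at 37 C/5% CO2, then pinned with compounds in DMSO; nonlytic luminescence tracked viability during 40 h treatment.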

[9] = A CellTox Green Cytotoxicity Assay to monitor cytotoxicity in HEK293 cells - 40 hour (AID 1224871); further: nearly all actives have a fitted effect of over 45% in size
Procedure, shortened: as §3

[10] = qHTS RealTime-Glo MT Cell Viability Assay in HEK293 cells - 16 hour (AID 1224872)
Procedure, shortened: as §2

[11] = qHTS RealTime-Glo MT Cell Viability Assay in HEK293 cells - 40 hour (AID 1224874); conditions: RealTime-Glo luminescence; max response: active compounds read low; further: nearly all actives have a fitted effect of over 50% in size
Procedure, shortened: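 HEK293 cells mixed with RealTime-Glo reagents (NanoLuc plus cell-permeant prosubstrate) at 600 cells/well, preincubated 5 h at 37 C/5% CO2, then given 23 nL compound in DMSO. Nonlytic luminescence from viable cells was read at 0, 8, 16, 24, 32 and 40 h.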

[12] = A CellTox Green Cytotoxicity Assay to monitor cytotoxicity in HEK293 cells - 24 hour (AID 1224875); further: nearly all actives have a fitted effect of over 45% in size
Procedure, shortened: as §3

[13] = A CellTox Green Cytotoxicity Assay to monitor cytotoxicity in HepG2 cells - 16 hour (AID 1224876); further: nearly all actives have a fitted effect of over 45% in size
Procedure, shortened: (§5)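 HepG2 cells were seeded together with the CellTox Green dye at 600 cells/well, left 5 h at 37 C/5% CO2, then given compounds in DMSO. Fluorescence from dye bound to dead-cell DNA was read repeatedly over 40 h of treatment at 37 C.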

[14] = A CellTox Green Cytotoxicity Assay to monitor cytotoxicity in HepG2 cells - 24 hour (AID 1224878); further: nearly all actives have a fitted effect of over 45% in size
Procedure, shortened: as §5

[15] = A CellTox Green Cytotoxicity Assay to monitor cytotoxicity in HepG2 cells - 40 hour (AID 1224879); further: nearly all actives have a fitted effect of over 40% in size
Procedure, shortened: as §5

[16] = qHTS RealTime-Glo MT Cell Viability Assay in HepG2 cells - 8 hour (AID 1224873); further: nearly all actives have a fitted effect of over 55% in size
Procedure, shortened: as §4

[17] = qHTS RealTime-Glo MT Cell Viability Assay in HepG2 cells - 32 hour (AID 1224877); further: nearly all actives have a fitted effect of over 55% in size
Procedure, shortened: as §1

[18] = qHTS assay to identify small molecule antagonists of the estrogen related receptor (ERR) signaling pathway from Tox21 library (AID 1224848); further: nearly all actives have a fitted effect of over 50% in size
Procedure, shortened: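 Cells: ERR line, 2,000/well; 6 h preincubation 37 C/5% CO2. Cpd in DMSO via pin tool; 18 h, 37 C. ONE-Glo, 30 min RT, luminescence.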

[19] = qHTS assay to identify small molecule agonists of the estrogen related receptor (ERR) signaling pathway from Tox21 library (AID 1224849; calls by dose curve; further: nearly all actives have a fitted effect of over 15% in size); conditions: ERR reporter cell line, ONE-Glo luciferase, 18 h; at 92.4 µM (top of the series) unless noted
Procedure, shortened: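 ERR reporter cell line (NTP) seeded, rested 6 h at 37 C/5% CO2, then pinned with Tox21 compounds in DMSO. After 18 h at 37 C, ONE-Glo luciferase luminescence was read following 30 min at room temperature.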

[20] = qHTS assay to identify small molecule agonists of the hypoxia (HIF-1) signaling pathway (AID 1224846; active means well fitted activation curve with a large enough effect in the signal ratio in the repeat runs, not every such curve was filed as active; the % refers to the signal ratio)
Procedure, shortened: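 HRE-bla ME-180 cells (beta-lactamase reporter under hypoxia response element) were plated at 2,000 cells/well in medium with 0.5% dialyzed FBS, rested 5 hrs, then given compounds in DMSO for 17 hrs at 37C, 5% CO2. Reporter induction was read with CCF4-AM FRET substrate.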
On the % scale 0 is the no-effect control and ±100 the full control effect.

N#CCc1ccccc1[N+](=O)[O-]
inactive: outcome [1] | Potency [2] | outcome [3] | Potency [4] | outcome [5] | Potency [6] | Potency [7] | Potency [8] | Potency [9] | Potency [10] | max response [11] 9.34% | Potency [12] | Potency [13] | Potency [14] | Potency [15]

NS(=O)(=O)c1cc2c(cc1Cl)NC(CSCc1ccccc1)=NS2(=O)=O
inactive: outcome [1] | Potency [2] | outcome [3] | Potency [4] | outcome [5] | Potency [6] | Potency [7] | Potency [9] | Potency [10] | outcome [16] | max response [11] -0.803% | Potency [12] | Potency [13] | Potency [17] | Potency [14] | Potency [15]

NS(=O)(=O)c1cc(C2(O)NC(=O)c3ccccc32)ccc1Cl (stereo not given)
inactive: outcome [1] | Potency [2] | outcome [3] | Potency [4] | outcome [5] | Potency [6] | Potency [8] | Potency [9] | Potency [10] | outcome [16] | max response [11] 1% | Potency [12] | Potency [13] | Potency [17] | Potency [14] | Potency [15]

CCOC(=O)[C@H](CCc1ccccc1)N[C@@H](C)C(=O)N1CCC[C@H]1C(=O)O
inactive: outcome [1] | Potency [2] | outcome [3] | Potency [4] | Potency [18] | activity change, positive = activation [19] 3.79% [at 42.5 µM] | outcome [5] | Potency [6] | Potency [8] | Potency [9] | outcome [16] | max response [11] -0.439% | Potency [12] | Potency [13] | Potency [14] | Potency [15]

CCCCCCCCN(C)CCCCCCCC
inactive: outcome [1] | Potency [2] | outcome [3] | Potency [4] | Potency [18] | activity change, positive = activation [19] 18.3% | outcome [5] | Potency [6] | Potency [7] | Potency [8] | Potency [9] | outcome [16] | max response [11] 4.39% | Potency [12] | Potency [13] | Potency [17]

CC(C)COC(=O)c1ccccc1O
inactive: outcome [1] | Potency [2] | outcome [3] | Potency [4] | outcome [5] | Potency [6] | Potency [7] | Potency [8] | Potency [9] | Potency [10] | outcome [16] | max response [11] 7.83% | Potency [12] | Potency [13] | Potency [17] | Potency [14] | Potency [15]

CN(C)CCn1nnnc1SCC1=C(C(=O)O)N2C(=O)[C@@H](NC(=O)Cc3csc(N)n3)[C@H]2SC1
inactive: outcome [1] | Potency [2] | outcome [3] | Potency [4] | outcome [5] | Potency [6] | Potency [7] | Potency [8] | Potency [9] | Potency [10] | outcome [16] | max response [11] 13.3% | Potency [13] | Potency [14] | Potency [15]

C[C@H](O)C(=O)Nc1c(I)c(C(=O)NC(CO)CO)c(I)c(C(=O)NC(CO)CO)c1I
inactive: outcome [1] | Potency [2] | outcome [3] | Potency [4] | outcome [5] | Potency [7] | Potency [8] | Potency [9] | Potency [10] | outcome [16] | max response [11] 4.24% | Potency [13] | Potency [17] | Potency [14] | Potency [15]

O=C(O)c1cccc(C(=O)O)n1
inactive: outcome [1] | Potency [2] | outcome [20] | Potency [4] | Potency [18] | activity change, positive = activation [19] 2.2% | outcome [5] | Potency [6] | Potency [7] | Potency [8] | Potency [9] | Potency [10] | outcome [16] | max response [11] -0.906% | Potency [12] | Potency [13] | Potency [17] | Potency [14] | Potency [15]

O=C(O)c1ccc[n+]([O-])c1
inactive: outcome [1] | Potency [2] | Potency [4] | outcome [5] | Potency [6] | Potency [9] | Potency [10] | outcome [16] | max response [11] 8.34% | Potency [13] | Potency [17] | Potency [14] | Potency [15]

C#CC(O)C(CC)CCCC (stereo not given)
inactive: outcome [1] | Potency [2] | outcome [20] | Potency [4] | outcome [5] | Potency [6] | Potency [7] | Potency [9] | Potency [10] | outcome [16] | max response [11] 11.7% | Potency [13] | Potency [17] | Potency [14] | Potency [15]

CC(=O)CCc1ccc(O)cc1
inactive: outcome [1] | outcome [3] | outcome [20] | Potency [4] | outcome [5] | Potency [6] | Potency [7] | Potency [8] | Potency [9] | outcome [16] | max response [11] -1.37% | Potency [12] | Potency [13] | Potency [17] | Potency [14] | Potency [15]

NC(N)=NS(=O)(=O)c1ccc(N)cc1
inactive: outcome [1] | Potency [2] | Potency [4] | outcome [5] | Potency [6] | Potency [7] | Potency [9] | Potency [10] | outcome [16] | max response [11] -4.08% | Potency [13] | Potency [17] | Potency [14] | Potency [15]

O=C(O)CCNC(=O)c1ccc(N=Nc2ccc(O)c(C(=O)O)c2)cc1
inactive: outcome [1] | Potency [2] | outcome [20] | Potency [4] | outcome [5] | Potency [6] | Potency [8] | Potency [9] | outcome [16] | max response [11] -0.519% | Potency [12] | Potency [13] | Potency [14] | Potency [15]

Cn1ccc2cc3c(cc21)CCN3C(=O)Nc1cccnc1
inactive: activation [1] 14.6% [at 19 µM] | activity change, negative = cytotoxicity [2] -7.99% [at 15.8 µM] | activation [20] -0.619% [at 15.8 µM] | activity change, negative = cytotoxicity [4] 1.26% [at 31.6 µM] | activity change, negative = cytotoxicity [5] -2.41% [at 15.8 µM] | activity change, negative = cytotoxic [6] -7.77% [at 15.8 µM] | cytotoxicity [7] -3.51% [at 15.8 µM] | cytotoxicity increase [9] -10.7% [at 15.8 µM] | activity change, negative = cytotoxicity [10] -8.97% [at 15.8 µM] | viability change, negative = cytotoxic [16] -3.74% [at 15.8 µM] | max response [11] -5.83% | activity change [12] -2.97% [at 15.8 µM, active compounds read high] | cytotoxicity increase [13] -8.93% [at 15.8 µM] | activity change, negative = cytotoxic [17] -1.69% [at 15.8 µM] | cytotoxicity [14] -8.65% [at 15.8 µM] | cytotoxicity increase [15] -12.1% [at 15.8 µM]

O=C(CCOCCOCCOCCOCCC(=O)Nc1c(I)cc(I)c(C(=O)O)c1I)Nc1c(I)cc(I)c(C(=O)O)c1I
inactive: outcome [1] | outcome [3] | outcome [20] | Potency [4] | outcome [5] | Potency [6] | Potency [7] | Potency [8] | Potency [9] | Potency [10] | outcome [16] | max response [11] -0.881% | Potency [12] | Potency [13] | Potency [17] | Potency [14] | Potency [15]
